Screens deposited in PubChem BioAssay by The Scripps Research Institute Molecular Screening Center.
Shown are actives, neighbours in structure and some others; about 3.4% of the full set was active somewhere.
PP1 inh: counter-screen for PP5 inhibitors: inhibitors of human PP1-alpha; P62136; purified PP1alpha, OMFP fluorescence; inhibition, % at 6.7 µM; hit rate 0.9% among 320,000; AID 2235;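 active = inhibition above the mean inhibition of all tested compounds plus 3 SD, computed separately for each screening campaign, cut at about 15% in these data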
Target sequence (P62136 whole entry, looked up): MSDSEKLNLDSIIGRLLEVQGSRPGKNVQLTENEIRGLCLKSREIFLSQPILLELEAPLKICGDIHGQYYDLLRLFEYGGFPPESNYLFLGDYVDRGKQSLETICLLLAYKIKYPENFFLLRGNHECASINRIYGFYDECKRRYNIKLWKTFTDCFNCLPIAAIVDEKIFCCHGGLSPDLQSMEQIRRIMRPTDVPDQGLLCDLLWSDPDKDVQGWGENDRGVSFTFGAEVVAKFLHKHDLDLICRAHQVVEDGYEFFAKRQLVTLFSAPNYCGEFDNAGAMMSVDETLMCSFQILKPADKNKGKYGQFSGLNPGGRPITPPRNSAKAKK
PP5 inh: inhibitors of human protein phosphatase 5 (PP5). P53041. inhibition, % at 6.7 µM. purified PP5c, OMFP substrate fluorescence. hit rate 0.18% among 320,000;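 active = inhibition above the campaign's mean inhibition across all tested compounds plus 3 SD, cut at about 9.5% in these data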;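 also: 0% = DMSO only and 100% = 100 µM cantharidin control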
pPAFAH FP inh: inhibitors of human plasma PAF acetylhydrolase (pPAFAH); Q13093; inhibition, % at 3.39 µM; recombinant pPAFAH, FP-rhodamine probe fluorescence polarization; hit rate 1.5% among 330,000;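 active = inhibition above the mean inhibition across the screen plus 3 SD, cut at about 25% in these data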;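 also: inhibitors block binding of the rhodamine activity-based probe so polarization drops; 0% = enzyme with DMSO and 100% = wells lacking pPAFAH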
PAFAH1B3 FP inh: blocks human PAF acetylhydrolase 1B catalytic subunit 3; Q15102; recombinant PAFAH1B3, FP-rhodamine probe, fluorescence polarization; inhibition, % at 3.39 µM; hit rate 0.28% among 340,000; AID 492972;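 active = inhibition above the screen-wide average of all tested compounds plus 3 SD, cut at about 25% in these data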;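 also: 0% = enzyme with DMSO only and 100% = wells lacking PAFAH1B3 protein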
Target sequence (Q15102 whole entry, looked up): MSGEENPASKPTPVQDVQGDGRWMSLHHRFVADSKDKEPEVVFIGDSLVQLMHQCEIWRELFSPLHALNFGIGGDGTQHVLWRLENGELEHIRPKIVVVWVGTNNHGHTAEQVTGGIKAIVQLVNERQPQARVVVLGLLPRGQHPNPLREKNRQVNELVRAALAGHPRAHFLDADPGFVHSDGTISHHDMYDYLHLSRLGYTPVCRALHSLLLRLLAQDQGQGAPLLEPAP
PAFAH1B2 FP inh: inhibitors of human PAFAH1B2; hit rate 1.2% among 340,000; recombinant PAFAH1B2, FP-rhodamine activity probe, fluorescence polarization; inhibition, % at 3.39 µM;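 active = inhibition above the mean of all tested compounds plus 3 SD, cut at about 24% in these data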;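 also: 0% = enzyme with DMSO and 100% = wells lacking PAFAH1B2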
PAFAH2 inh: PAFAH2 (human) inhibition; Q99487; hit rate 0.99% among 340,000; inhibition, % at 3.39 µM; recombinant PAFAH2, FP-rhodamine activity probe, fluorescence polarization; AID 492956;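 active = inhibition above the mean over all tested compounds plus 3 SD, cut at about 30% in these data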;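 also: inhibitors block probe labeling of enzyme so polarization drops; 0% = enzyme with DMSO and 100% = wells lacking PAFAH2 protein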
PP1 confirm: confirmation of human PP1 phosphatase inhibitors | purified PP1alpha, OMFP substrate fluorescence | AID 2358 | shares compounds with PP1 inh | inhibition, % at 6.7 µM | hit rate 52% among 1,900;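 active = mean PP1 inhibition above a set limit taken from the earlier primary screen, cut at about 15% in these data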
PP5 counter: inhibits human PP5 phosphatase in PP1 counter-screen. shares compounds with PP1 inh. purified PP5c, OMFP fluorescence. inhibition, % at 6.7 µM. hit rate 4% among 1,900;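 active = mean PP5 inhibition over triplicate wells above about 9.5% taken from the earlier PP1 screen, limit read from the data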
* = called active by the depositor; nt = no result shown.

SMILES	PP1 inh	PP5 inh	pPAFAH FP inh	PAFAH1B3 FP inh	PAFAH1B2 FP inh	PAFAH2 inh	PP1 confirm	PP5 counter
O=C(NC(=S)NNC(=O)c1ccc(Cl)cc1Cl)c1cccnc1	-1.2	1.1	5.2	7.4	-0.5	0.4	nt	nt
O=c1[nH]c(CN2CCc3ccccc32)nc2scc(-c3cccs3)c12	18.6*	-1.3	5.6	3.5	3.2	-12.4	13.3	-1.1
CCOC(=O)CSc1nnc(Cc2cc(=O)[nH]c(=O)[nH]2)n1-c1ccc(Cl)cc1	3.8	-1.3	2.4	-1.9	-0.1	1.2	nt	nt
CCCOc1ccc(N)cc1N	15.8*	11.4*	26.3*	15.3	7.7	8.3	-2.7	23.5*
Cc1cc2c(C)nc(N/N=C/c3ccc(F)cc3)nc2o1	-4.7	0.1	5.0	-3.9	4.3	-8.0	nt	nt
O=C(/C=C/c1ccccc1)NCCc1ccccc1	35.3*	-0.2	22.5	12.1	5.4	2.6	-1.1	-4.8
COc1cc(/C=C2\SC(=Nc3ccccc3)N(CCc3c[nH]c4ccccc34)C2=O)ccc1OC(C)C(=O)O (stereo not drawn)	17.8*	0.8	17.5	0.3	-3.9	0.4	11.8	0.2
COc1cccc(N(C(=O)CS(=O)CC(=O)Nc2ccc(F)cc2)C(C(=O)NC2CCCCC2)c2cccs2)c1 (stereo not drawn)	20.0*	1.1	3.4	-4.5	-3.4	-21.7	27.8*	-0.2
Cc1ccc(C(=O)c2ccccc2C(=O)OCC(=O)N2CCCC2)cc1	nt	nt	-6.9	4.2	1.4	0.9	nt	nt
O=C(Nc1cccnc1)c1ccc(Cl)c(S(=O)(=O)N2CCCC2)c1	37.8*	2.1	0.7	0.8	3.8	-7.2	-3.7	-8.0
CCc1ccc(Nc2n[n+](-c3ccccc3)c(-c3ccc(N(CC)CC)cc3)s2)cc1	24.4*	1.2	29.8*	4.9	2.7	9.9	10.4	-2.4
CC1CC(=O)N(CC(=O)NCc2ccco2)c2ccccc2S1 (stereo not drawn)	-2.0	1.5	-0.7	8.3	0.9	1.0	nt	nt
CCOC(=O)c1cn(Cc2ccc(C)cc2)c2cc(F)ccc2c1=O	-1.2	-0.8	0.9	3.5	-1.3	-0.8	nt	nt
CC1=NN(c2ccc(C)cc2)C(=O)/C1=C\C=C\c1ccccc1	0.6	4.4	2.2	9.9	-2.0	19.7	nt	nt
O=C(O)C1C2CCC(O2)C1C(=O)Nc1ccc(F)c(Cl)c1 (stereo not drawn)	65.7*	71.2*	1.2	7.8	-0.7	-3.1	10.5	18.8*
NC(=O)CC(NC(=O)Cc1ccc(Br)cc1)c1ccc(N2CCC(Cc3ccccc3)CC2)c([N+](=O)[O-])c1 (stereo not drawn)	22.6*	0.1	2.6	-2.8	-7.6	-9.0	10.1	-5.7
C1CCc2c(nc3nnnn3c2N2CCOCC2)C1	-0.8	0.9	2.8	3.6	3.1	-2.2	nt	nt
O=C(Nc1nnc(-c2ccccc2Cl)o1)c1nc2ccccc2s1	40.3*	-0.4	12.3	1.2	-2.5	0.0	31.3*	-1.3
O=C(COC(=O)c1ccccc1Br)NCc1cccs1	nt	nt	-0.1	10.0	13.3	18.8	nt	nt
CCCCC1=CC2=C(c3ccco3)C(=O)C(C)(OC(=O)c3ccc(OC)cc3)C(=O)C2=CN1CCCCO (stereo not drawn)	-1.4	0.7	6.4	8.1	9.2	6.5	nt	nt
NC(=O)CC(NC(=O)Cc1ccc(Br)cc1)c1ccc(NCCc2ccccc2F)c([N+](=O)[O-])c1 (stereo not drawn)	24.1*	2.6	-0.3	-9.0	1.3	-9.7	24.6*	-1.3
CC(=O)Nc1ccc2c(c1Br)Cc1ccccc1-2	nt	nt	nt	4.3	0.1	-2.0	nt	nt
CC(C)(C)C(=O)OCc1cn(-c2ccc(Cl)cc2)nn1	-2.3	0.3	-4.9	1.0	1.9	7.0	nt	nt
O=C(COC(=O)c1cc(Cl)ccc1O)Nc1ccc2c(c1)OCCO2	-4.0	0.0	1.7	3.3	-3.7	6.5	nt	nt
Cc1nc(SC(C)C(=O)Nc2cccc(C(F)(F)F)c2)c2c(C)c(C(=O)O)sc2n1 (stereo not drawn)	45.0*	-1.2	-8.2	7.0	1.4	1.2	15.2*	-5.0
SMILES	PP1 inh	PP5 inh	pPAFAH FP inh	PAFAH1B3 FP inh	PAFAH1B2 FP inh	PAFAH2 inh	PP1 confirm	PP5 counter
Cc1cc(N2C(=O)C(O)=C(C(=O)c3cc4ccccc4o3)C2c2ccc(OC(C)C)cc2)no1 (stereo not drawn)	22.6*	0.2	6.1	4.5	7.3	4.8	33.5*	-1.6
O=C(OCC(=O)N1CCCCC1)c1cc2ccccc2cc1O	0.9	2.1	-3.0	7.2	1.4	3.3	nt	nt
COC(=O)C1=C(C)N(Cc2ccccc2)C(=NCc2cccc(C(F)(F)F)c2)N[C@H]1c1cccc(F)c1	18.2*	5.5	4.7	-2.3	4.8	-2.2	-4.5	2.8
CCN(CC)CCCN(Cc1cc2cc3c(cc2[nH]c1=O)OCO3)C(=S)NCCCOC	-0.9	2.7	3.3	5.2	0.7	2.8	nt	nt
Cc1cc(C)c(OCC(=O)NCC2CCCO2)c(C)c1 (stereo not drawn)	41.6*	3.0	-2.0	5.5	2.6	0.3	-1.5	-2.4
CCc1cccc(N(C)C(N)=Nc2cccc3ccccc23)c1	-2.3	-2.8	1.0	6.8	7.4	3.5	nt	nt
COc1ccc(C2C(C(N)=O)=C(C)Nc3nc(CCCO)nn32)cc1 (stereo not drawn)	-0.6	-0.4	-1.1	2.0	-2.2	-4.1	nt	nt
NC(=O)CC(NC(=O)Cc1ccc(Br)cc1)c1ccc(N2CCC(Br)CC2)c([N+](=O)[O-])c1 (stereo not drawn)	27.0*	0.1	26.1*	3.9	-1.7	-2.9	15.9*	-3.7
CCCCN(CC)S(=O)(=O)c1ccc(C(=O)Nc2nnc(-c3cccs3)o2)cc1	26.3*	8.8	8.6	nt	nt	nt	18.0*	0.1
CC(=O)c1cnc(Nc2cccc(C)c2)s1	5.7	-0.1	1.6	1.5	-0.4	-0.1	nt	nt
NC(=O)/C(=N\OC(=O)c1ccco1)c1nc(-c2ccc(Br)cc2)cs1	27.2*	5.2	32.2*	24.9	14.8	6.6	6.3	-1.8
